PubChem BioAssay (EPA / NIEHS)
Calls of active or inactive are those of the source. The calls were made as follows: active = hit-call score of the fitted dose curve at least 0.9, where 1 is the maximum; inactive = score below 0.9.

How the values were obtained:
TTR (gene 7276) = test: CCTE_GLTED_hTTR_0.125uM: CCTE's human Transthyretin (hTTR) Inhibition Assay, with 0.125uM TTR, Great Lakes Toxicology and Ecology Division (GLTED) Lab (AID 2284431);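 also: hits lower the fluorescence signal relative to DMSO baseline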
How it was run: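 Cell-free displacement of the fluorescent probe ANSA from human TTR (0.125uM) after 2 h incubation with test chemical. Fluorescence read at 380 nm excitation/475 nm emission; loss of signal fitted relative to DMSO baseline.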

[1] = CCTE_Deisenroth_DEVTOX-GLR_Pluri_CellCount: Viability Assessment in CCTE's DevTox GLR-Pluri Assay Evaluation of Total Cell Counts, Deisenroth Lab (AID 2284430)
How it was run: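 Cytotoxicity readout: fluorescent nuclei counts by high-content imaging, expressed as percent change relative to 0.2% DMSO. Human RUES2-GLR pluripotent line differentiated 48 h, dosed twice at 24-h intervals across 1 nM - 200 uM (10 points).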

| Structure (SMILES) | AC50 (TTR (gene 7276)) | outcome [1] |
| --- | --- | --- |
| O=S(=O)(O)c1ccc(N=Nc2c(O)ccc3ccccc23)cc1 | 0.258 µM (active) |  |
| CC1(C)[C@@H]2CC[C@@]1(C)C(=O)C2 |  | inactive |
| CC1=NN(c2ccc(S(=O)(=O)O)cc2)C(=O)C1N=Nc1ccccc1 (configuration not stated) | 5.69 µM (active) |  |
| CCCCCCCCCCCC(=O)N(C)CC(=O)O | 21.4 µM (active) |  |
| O=C(OCCc1ccccc1)c1ccccc1 | 20.9 µM (active) |  |
| Oc1ccc(-c2ccccc2)c(Cl)c1 | 0.0353 µM (active) |  |
| COc1ccc(C(=O)c2ccccc2)c(O)c1 | 6.35 µM (active) |  |
| CC(C)(c1ccccc1)c1ccc(Nc2ccc(C(C)(C)c3ccccc3)cc2)cc1 | 20.2 µM (active) |  |
| O=C(OCc1ccccc1)c1ccc(O)cc1 | 0.322 µM (active) |  |
| CCCCCCOc1ccc(N)cc1 | 21.2 µM (active) |  |
| Cc1ccc(C)c(OCCCC(C)(C)C(=O)O)c1 | 0.499 µM (active) |  |
| COc1ccc(-c2coc3cc(O)cc(O)c3c2=O)cc1 | 0.335 µM (active) |  |
| CCCCCCCOC(=O)c1ccc(O)cc1 | 1.42 µM (active) |  |
| Oc1ccccc1Cc1ccccc1O | 3.62 µM (active) |  |
| CCCCCC[C@@H](O)C/C=C\CCCCCCCC(=O)OCC(O)CO (some centres not stated) | 13.5 µM (active) |  |
| CCCCCCCCCCCCc1ccc(O)cc1 | 1.62 µM (active) |  |
| O=C(Oc1ccccc1)c1ccccc1O | 4.91 µM (active) |  |
